According to the supplement of paper PMC10849652:
The full data set covers some 8,800 targets. This sample favours those with a hit. About 0.5% of all pairs of compound and target were hits. A number with no mark means an inactive call.

Columns and labels:
Assay in all cases: log2 fold change, soluble protein after heating vs DMSO (PISA); higher = thermal stabilisation; K562 lysate, 10 uM; active = over 0.2 and 3.5 SD of the protein, either way, in both replicates (recomputed)
ibrutinib = compound: C=CC(=O)N1CCC[C@@H](n2nc(-c3ccc(Oc4ccccc4)cc3)c3c(N)ncnc32)C1 [ibrutinib]
Summary of the method: (§1)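 A 30 min treatment with 10 μM compound was applied to crude K562 extract at 1 mg/mL protein in PBS pH 7.4 with 1 mM MgCl2. Heating for 3 min spanned 48°C-58°C, after which aliquots were pooled, adjusted to 0.5% NP-40 at 4°C and spun at 21,000xg for 90 min. TMTpro 16plex LC-MS/MS of the supernatant, with channel sums equalised, gave values recorded as log-two fold change in thermal stability against solvent controls, from duplicates.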

[1] = compound: CC(=O)c1cnc2ccc(-c3cc(Cl)c(O)c(Cl)c3)nc2c1N[C@H]1CC[C@H](CN(C)C)CC1
Summary of the method: as §1

ralimetinib = compound: CC(C)(C)Cn1c(N)nc2ccc(-c3[nH]c(C(C)(C)C)nc3-c3ccc(F)cc3)nc21 [ralimetinib]
Summary of the method: as §1

[2] = compound: CC(C)(O)CC(=O)NCCn1ccc2ncnc(Nc3ccc(Oc4cccc(C(F)(F)F)c4)c(Cl)c3)c21
Summary of the method: as §1

[3] = compound: CC(C)C1=C2N=C(C=C(N2N=C1)NCC3=CC=CC=C3)NCCCCCCN
Summary of the method: as §1

[4] = compound: CC1=C(C(CC(=O)N1)C2=CC=C(C=C2)C(F)(F)F)C(=O)NC3=C(C=C4C(=C3)C=NN4)F
Summary of the method: as §1

[5] = compound: CC1=C(C2=C(C=C1)C(=O)C3=CC=CC=C3N2CCCN)C
Summary of the method: as §1

[6] = compound: CC1=C(C=C(C=C1)NC(=O)C2=CC(=CC=C2)C(C)(C)C#N)NC3=CC4=C(C=C3)N=CN(C4=O)C
Summary of the method: as §1

[7] = compound: CC1=C(C=C(C=C1)NC(=O)C2=CC(=CC=C2)N(C)C)NC(=O)C3=CC=C(C=C3)O
Summary of the method: as §1

[8] = compound: CC1=CC=C(C=C1)SC2=C3C=C(SC3=CN=C2)C(=O)N
Summary of the method: as §1

vemurafenib = compound: CCCS(=O)(=O)Nc1ccc(F)c(C(=O)c2c[nH]c3ncc(-c4ccc(Cl)cc4)cc23)c1F [vemurafenib]
Summary of the method: as §1

[9] = compound: CCCS(=O)(=O)Nc1ccc(F)c(C(=O)c2c[nH]c3ncc(Cl)cc23)c1F
Summary of the method: as §1

barasertib = compound: CCN(CCCOc1ccc2c(Nc3cc(CC(=O)Nc4cccc(F)c4)[nH]n3)ncnc2c1)CCOP(=O)(O)O [barasertib]
Summary of the method: as §1

[10] = compound: CC[C@@H]1C(=O)N(C)c2cnc(Nc3ccc(C(=O)NC4CCN(C)CC4)cc3OC)nc2N1C1CCCC1
Summary of the method: as §1

volasertib = compound: CC[C@@H]1C(=O)N(C)c2cnc(Nc3ccc(C(=O)N[C@H]4CC[C@H](N5CCN(CC6CC6)CC5)CC4)cc3OC)nc2N1C(C)C [volasertib]
Summary of the method: as §1

[11] = compound: CCn1c(C(=O)N(C2CC2)C2CC2)cc2c3c(ncn3C)c(Nc3cc(C)n(C)n3)nc21
Summary of the method: as §1

[12] = compound: CCn1cc(-c2ccnc3[nH]c(-c4cccc(CN(C)C)c4)cc23)c(-c2ccc(NC(=O)N(C)C)cc2)n1
Summary of the method: as §1

[13] = compound: CN1CCC(CNc2ccc3ncc(-c4cccc(OC(F)(F)F)c4)n3n2)CC1
Summary of the method: as §1

saracatinib = compound: CN1CCN(CCOc2cc(OC3CCOCC3)c3c(Nc4c(Cl)ccc5c4OCO5)ncnc3c2)CC1 [saracatinib]
Summary of the method: as §1

sotrastaurin = compound: CN1CCN(c2nc(C3=C(c4c[nH]c5ccccc45)C(=O)NC3=O)c3ccccc3n2)CC1 [sotrastaurin]
Summary of the method: as §1

UniProt O60518, sequence (O60518 whole entry, looked up): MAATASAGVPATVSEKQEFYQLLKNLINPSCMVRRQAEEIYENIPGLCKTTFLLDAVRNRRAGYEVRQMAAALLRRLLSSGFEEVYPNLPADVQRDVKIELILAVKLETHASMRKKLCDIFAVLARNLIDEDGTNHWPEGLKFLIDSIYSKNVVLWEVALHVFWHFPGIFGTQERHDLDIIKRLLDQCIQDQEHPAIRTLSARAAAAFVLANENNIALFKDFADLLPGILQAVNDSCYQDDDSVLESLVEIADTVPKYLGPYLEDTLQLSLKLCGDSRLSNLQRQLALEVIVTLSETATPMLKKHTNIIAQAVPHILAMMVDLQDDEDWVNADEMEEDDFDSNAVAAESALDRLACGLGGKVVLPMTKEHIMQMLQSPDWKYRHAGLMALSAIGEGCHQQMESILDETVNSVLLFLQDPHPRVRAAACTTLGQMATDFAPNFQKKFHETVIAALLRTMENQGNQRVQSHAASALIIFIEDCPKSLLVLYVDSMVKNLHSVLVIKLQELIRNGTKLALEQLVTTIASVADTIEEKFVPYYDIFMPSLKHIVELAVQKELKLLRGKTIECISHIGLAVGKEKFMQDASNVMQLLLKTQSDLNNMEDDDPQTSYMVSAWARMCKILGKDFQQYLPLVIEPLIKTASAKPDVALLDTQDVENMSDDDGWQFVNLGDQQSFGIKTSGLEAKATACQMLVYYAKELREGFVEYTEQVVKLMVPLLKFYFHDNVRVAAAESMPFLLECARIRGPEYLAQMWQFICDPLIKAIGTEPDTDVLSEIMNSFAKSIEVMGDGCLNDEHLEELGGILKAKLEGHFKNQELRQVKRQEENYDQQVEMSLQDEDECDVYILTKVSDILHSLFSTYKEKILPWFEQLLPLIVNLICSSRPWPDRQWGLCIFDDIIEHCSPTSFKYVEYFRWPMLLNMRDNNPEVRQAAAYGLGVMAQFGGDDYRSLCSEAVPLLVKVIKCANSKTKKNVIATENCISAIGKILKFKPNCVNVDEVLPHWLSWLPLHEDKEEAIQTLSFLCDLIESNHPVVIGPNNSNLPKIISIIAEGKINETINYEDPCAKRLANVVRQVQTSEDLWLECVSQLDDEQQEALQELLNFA
UniProt Q8NC42, sequence (Q8NC42 whole entry, looked up): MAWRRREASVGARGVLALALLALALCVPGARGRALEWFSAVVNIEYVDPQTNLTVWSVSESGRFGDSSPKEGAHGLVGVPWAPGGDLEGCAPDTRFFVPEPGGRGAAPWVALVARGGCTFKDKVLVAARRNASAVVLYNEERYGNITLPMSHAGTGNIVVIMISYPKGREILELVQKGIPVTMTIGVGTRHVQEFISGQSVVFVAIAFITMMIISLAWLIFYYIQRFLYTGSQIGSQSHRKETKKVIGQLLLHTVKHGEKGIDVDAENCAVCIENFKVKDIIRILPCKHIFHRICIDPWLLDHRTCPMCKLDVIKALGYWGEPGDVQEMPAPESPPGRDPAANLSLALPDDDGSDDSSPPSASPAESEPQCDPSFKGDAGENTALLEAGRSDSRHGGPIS
UniProt Q96DM3, sequence (Q96DM3 whole entry, looked up): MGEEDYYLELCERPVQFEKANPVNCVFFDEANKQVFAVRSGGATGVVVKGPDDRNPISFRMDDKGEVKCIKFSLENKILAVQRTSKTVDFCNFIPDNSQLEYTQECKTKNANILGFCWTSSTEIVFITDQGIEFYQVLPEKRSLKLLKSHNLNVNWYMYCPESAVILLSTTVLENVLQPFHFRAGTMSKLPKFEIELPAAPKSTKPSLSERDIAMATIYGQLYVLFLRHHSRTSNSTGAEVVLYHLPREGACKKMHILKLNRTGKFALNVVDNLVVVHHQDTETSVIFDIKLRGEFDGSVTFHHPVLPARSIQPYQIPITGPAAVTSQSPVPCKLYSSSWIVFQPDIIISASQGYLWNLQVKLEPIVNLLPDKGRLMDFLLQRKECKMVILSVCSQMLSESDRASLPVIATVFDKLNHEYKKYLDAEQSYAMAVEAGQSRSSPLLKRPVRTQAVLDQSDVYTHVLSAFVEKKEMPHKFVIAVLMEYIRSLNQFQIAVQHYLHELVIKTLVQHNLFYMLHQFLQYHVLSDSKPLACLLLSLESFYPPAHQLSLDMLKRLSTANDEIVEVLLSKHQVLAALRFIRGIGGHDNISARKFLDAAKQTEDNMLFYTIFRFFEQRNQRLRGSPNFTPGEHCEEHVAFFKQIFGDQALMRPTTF
UniProt P51159, sequence (P51159 whole entry, looked up): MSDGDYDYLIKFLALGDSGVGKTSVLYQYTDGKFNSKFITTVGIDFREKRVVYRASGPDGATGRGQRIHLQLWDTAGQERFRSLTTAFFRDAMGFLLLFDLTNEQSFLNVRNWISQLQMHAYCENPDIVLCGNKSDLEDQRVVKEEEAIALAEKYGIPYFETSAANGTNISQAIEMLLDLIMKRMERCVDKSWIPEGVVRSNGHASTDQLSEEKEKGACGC
UniProt Q9HBH5, sequence (Q9HBH5 whole entry, looked up): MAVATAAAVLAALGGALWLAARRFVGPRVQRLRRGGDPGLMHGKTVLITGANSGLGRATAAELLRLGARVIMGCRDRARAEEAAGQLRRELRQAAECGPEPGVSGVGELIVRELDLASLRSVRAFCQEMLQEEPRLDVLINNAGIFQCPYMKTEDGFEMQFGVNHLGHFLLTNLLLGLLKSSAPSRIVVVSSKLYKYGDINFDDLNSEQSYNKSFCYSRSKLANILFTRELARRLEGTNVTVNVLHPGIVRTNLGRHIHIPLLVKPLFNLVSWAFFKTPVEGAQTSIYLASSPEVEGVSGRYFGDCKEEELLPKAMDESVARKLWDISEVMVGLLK
UniProt Q99643, sequence (Q99643 whole entry, looked up): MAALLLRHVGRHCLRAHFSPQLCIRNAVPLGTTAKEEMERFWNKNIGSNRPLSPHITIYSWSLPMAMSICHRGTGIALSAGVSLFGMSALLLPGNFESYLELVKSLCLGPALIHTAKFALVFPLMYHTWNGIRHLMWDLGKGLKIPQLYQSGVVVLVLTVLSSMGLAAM
UniProt Q9BTD8, sequence (Q9BTD8 whole entry, looked up): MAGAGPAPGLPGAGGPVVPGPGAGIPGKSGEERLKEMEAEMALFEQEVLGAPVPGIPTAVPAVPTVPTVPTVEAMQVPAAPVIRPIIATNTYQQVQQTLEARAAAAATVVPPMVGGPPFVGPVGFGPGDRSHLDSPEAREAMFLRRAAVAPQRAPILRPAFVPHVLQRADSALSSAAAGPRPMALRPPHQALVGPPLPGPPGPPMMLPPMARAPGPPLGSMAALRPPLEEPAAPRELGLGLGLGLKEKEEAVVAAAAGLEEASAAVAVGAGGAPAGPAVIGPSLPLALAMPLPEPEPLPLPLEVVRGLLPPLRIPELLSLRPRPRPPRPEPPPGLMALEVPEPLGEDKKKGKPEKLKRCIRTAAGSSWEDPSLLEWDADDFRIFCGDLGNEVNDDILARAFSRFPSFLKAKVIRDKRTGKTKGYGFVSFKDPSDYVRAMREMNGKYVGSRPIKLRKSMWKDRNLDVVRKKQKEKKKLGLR
UniProt Q53S08, sequence (Q53S08 whole entry, looked up): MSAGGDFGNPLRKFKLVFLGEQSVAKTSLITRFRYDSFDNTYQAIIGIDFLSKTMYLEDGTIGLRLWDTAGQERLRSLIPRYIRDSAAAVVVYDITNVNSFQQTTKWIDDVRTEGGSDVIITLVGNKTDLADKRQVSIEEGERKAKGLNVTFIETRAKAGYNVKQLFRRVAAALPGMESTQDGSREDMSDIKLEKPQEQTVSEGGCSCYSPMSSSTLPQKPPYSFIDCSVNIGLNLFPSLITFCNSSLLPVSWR
UniProt Q8IYW5, sequence (Q8IYW5 whole entry, looked up): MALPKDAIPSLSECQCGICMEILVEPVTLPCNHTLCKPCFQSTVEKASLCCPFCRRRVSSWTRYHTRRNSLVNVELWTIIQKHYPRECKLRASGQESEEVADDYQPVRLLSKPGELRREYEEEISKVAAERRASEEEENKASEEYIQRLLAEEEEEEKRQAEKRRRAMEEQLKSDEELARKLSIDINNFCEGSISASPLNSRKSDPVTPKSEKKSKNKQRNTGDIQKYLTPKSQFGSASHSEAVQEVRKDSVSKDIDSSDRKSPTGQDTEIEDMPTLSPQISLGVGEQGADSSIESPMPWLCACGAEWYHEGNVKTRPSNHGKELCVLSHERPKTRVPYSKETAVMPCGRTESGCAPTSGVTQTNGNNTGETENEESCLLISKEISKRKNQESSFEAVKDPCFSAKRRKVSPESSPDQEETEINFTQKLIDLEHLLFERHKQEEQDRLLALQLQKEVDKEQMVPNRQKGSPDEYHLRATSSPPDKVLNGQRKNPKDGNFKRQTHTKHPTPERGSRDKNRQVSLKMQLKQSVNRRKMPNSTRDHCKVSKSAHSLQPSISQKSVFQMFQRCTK
UniProt Q7Z6M1, sequence (Q7Z6M1 whole entry, looked up): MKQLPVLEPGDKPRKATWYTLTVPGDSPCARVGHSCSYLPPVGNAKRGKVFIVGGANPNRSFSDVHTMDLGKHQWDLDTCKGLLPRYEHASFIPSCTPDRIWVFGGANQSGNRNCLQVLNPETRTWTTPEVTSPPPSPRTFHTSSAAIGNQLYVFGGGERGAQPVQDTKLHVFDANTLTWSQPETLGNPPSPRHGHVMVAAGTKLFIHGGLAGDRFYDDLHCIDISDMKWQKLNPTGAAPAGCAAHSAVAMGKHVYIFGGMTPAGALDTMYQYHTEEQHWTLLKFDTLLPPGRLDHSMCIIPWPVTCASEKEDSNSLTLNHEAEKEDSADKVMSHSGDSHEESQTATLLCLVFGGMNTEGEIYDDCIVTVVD

Row | Target | log2 fold change (ibrutinib) | log2 fold change [1] | log2 fold change (ralimetinib) | log2 fold change [2] | log2 fold change [3] | log2 fold change [4] | log2 fold change [5] | log2 fold change [6] | log2 fold change [7] | log2 fold change [8] | log2 fold change (vemurafenib) | log2 fold change [9] | log2 fold change (barasertib) | log2 fold change [10] | log2 fold change (volasertib) | log2 fold change [11] | log2 fold change [12] | log2 fold change [13] | log2 fold change (saracatinib) | log2 fold change (sotrastaurin)
1 | RNF168 (UniProt Q8IYW5) | 0.155 | 0.144 | 0.004 | -0.041 | -0.034 | -0.071 | 0.031 | 0.026 | -0.04 | 0.011 | 0.152 | 0.134 | 0.235 | 0.128 | -0.062 | 0.138 | 0.015 | 0.035 | -0.007 | -0.06
2 | RDH14 (UniProt Q9HBH5) | 0.017 | 0.061 | 0.072 | 0.089 | 0.012 | -0.031 | 0.053 | -0.073 | 0.032 | -0.012 | 0.038 | 0.026 | -0.007 | -0.076 | -0.022 | 0.009 | -0.228 | 0.061 | -0.015 | 0.074
3 | RABEPK (UniProt Q7Z6M1) | 0 | -0.002 | 0.01 | -0.006 | 0.018 | -0.009 | -0.007 | 0.008 | 0.001 | 0 | -0.024 | 0.003 | -0.066 | 0.014 | -0.006 | -0.021 | 0.015 | 0.011 | -0.02 | -0.028
4 | RAB6D (UniProt Q53S08) | 0 | 0.013 | -0.011 | -0.087 | 0.014 | -0.113 | -0.057 | 0.009 | 0.009 | -0.026 | 0.005 | -0.033 | 0.15 | 0.289 (active) | 0.033 | -0.049 | -0.065 | 0.018 | -0.053 | -0.025
5 | RANBP6 (UniProt O60518) | -0.034 | -0.05 | 0.025 | -0.066 | -0.034 | -0.005 | -0.017 | -0.009 | 0.026 | 0.009 | 0.008 | 0.025 | 0.013 | -0.016 | 0.013 | 0.068 | -0.045 | 0.06 | -0.038 | 0.002
6 | RBM42 (UniProt Q9BTD8) | 0.071 | 0.02 | -0.011 | -0.007 | 0.081 | 0.025 | 0.04 | -0.028 | -0.005 | 0.069 | -0.029 | 0.027 | -0.037 | 0.076 | -0.014 | -0.006 | 0.004 | -0.002 | 0.039 | -0.009
7 | RMC1 (UniProt Q96DM3) | -0.004 | 0.018 | 0.03 | -0.024 | -0.001 | -0.017 | -0.018 | 0.009 | 0.005 | 0.027 | 0.009 | 0.029 | 0.003 | 0.028 | -0.044 | -0.02 | 0 | 0.024 | 0.018 | -0.015
8 | SDHC (UniProt Q99643) | 0.033 | -0.012 | 0.064 | -0.035 | -0.05 | -0.015 | -0.013 | -0.026 | 0.023 | 0.044 | -0.035 | -0.022 | 0.031 | -0.089 | 0.044 | 0.04 | -0.307 (active) | 0.156 | 0.063 | 0.062
9 | RNF149 (UniProt Q8NC42) | 0.04 | 0.023 | 0.044 | -0.041 | -0.005 | -0.021 | 0.001 | -0.014 | 0.113 | 0.06 | -0.026 | -0.15 | 0.026 |  | -0.063 | -0.162 | 0.343 | 0.02 | 0.021 | -0.081
10 | RAB27A (UniProt P51159) | -0.011 | -0.035 | 0.074 | 0.033 | -0.054 | -0.044 | 0.047 | -0.057 | 0.006 | -0.026 | -0.037 | -0.024 | 0.012 | -0.056 | -0.082 | 0.034 | 0.679 (active) | -0.048 | 0.021 | 0.001
11 | RAPGEF2, A0A2R8YGD3 | -0.059 | 0.007 | 0.008 | -0.037 | 0.008 | 0.054 | -0.07 | 0.025 | -0.025 | 0.023 | 0 | 0.013 | 0.144 | 0.093 | -0.015 | -0.029 | 0.325 | 0.05 | 0.01 | -0.003
12 | RAP1B (UniProt F5GZG1) | 0.01 | -0.021 |  |  | 0.061 | 0.036 | 0.019 | -0.124 |  | 0.117 | 0.025 | -0.069 | 0.043 | -0.013 | -0.015 |  | 0.471 | 0.041 | 0.094 | -0.038
